# Source: PubChem
# Rows were chosen to be rich in hits. Some 22% of all compounds tested hit in one or more screens of this group.
# Measles CPE: protection of cells from measles virus; Measles virus-infected cells, CPE protection, absorbance; protection (pct of control), % at 4 µM; hit rate 1.5% among 140,000; in the data active = protection mostly above about 24%, no sharp cut-off; inactive = mostly below about 26%
# CYP2C19 inhib: human CYP2C19 inhibition; P33261; CYP2C19 Supersomes, luciferin-H EGE luminescence, 30 min; inhibition, % at 5 µM; hit rate 21% among 96,000;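 active = CYP2C19 inhibition above a set limit at 5 µM in the primary screen, cut at about 50% in these data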;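 note: plate controls were negative control wells for no effect and 2.5 mM tranylcypromine positive control for full effect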
# Target sequence (P33261 whole entry, looked up): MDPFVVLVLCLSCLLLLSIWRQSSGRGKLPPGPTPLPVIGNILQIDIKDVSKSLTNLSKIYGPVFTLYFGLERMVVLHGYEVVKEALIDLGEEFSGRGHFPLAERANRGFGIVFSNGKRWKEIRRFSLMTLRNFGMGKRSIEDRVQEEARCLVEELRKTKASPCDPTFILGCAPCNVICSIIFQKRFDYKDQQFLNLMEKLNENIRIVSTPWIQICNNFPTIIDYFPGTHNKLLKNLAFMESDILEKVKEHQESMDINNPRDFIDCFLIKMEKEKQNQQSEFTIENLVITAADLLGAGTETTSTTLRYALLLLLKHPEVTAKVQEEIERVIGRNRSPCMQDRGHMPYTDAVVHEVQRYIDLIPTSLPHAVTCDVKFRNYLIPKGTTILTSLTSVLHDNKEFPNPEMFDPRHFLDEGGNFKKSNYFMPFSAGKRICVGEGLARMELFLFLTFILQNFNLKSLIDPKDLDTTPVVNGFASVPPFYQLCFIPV
# CYP2C9 activ: CYP2C9 (human) activation; P11712; recombinant CYP2C9, luciferin-H conversion, luminescence; active compounds read high; factor 1 = untreated enzyme, 0 = blocked; activation factor at 5 µM; hit rate 1.4% among 96,000;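 active = activation factor of 2 or more for CYP2C9 at a 5 µM dose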;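 note: 0 = sulfaphenazole-blocked wells and 1 = vehicle-only wells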
# CYP2C19 activ: activators of human cytochrome P450 2C19. P33261. recombinant CYP2C19, luciferin-H EGE luminescence; active compounds read high; 0 = fully inhibited enzyme, 1 = untreated enzyme. activation factor at 5 µM. 96,000 tested, under 10 active. AID 1025;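 active = activation factor of at least 2 at 5 µM in the primary screen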;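 note: 0 = wells with 2.5 mM tranylcypromine and 1 = vehicle-only wells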
# CYP2C9 inhib: human CYP2C9 inhibition | P11712 | CYP2C9 Supersomes, luciferin-H conversion, luminescence | inhibition, % at 5 µM | hit rate 20% among 96,000 | AID 777;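 active = blocking of liver enzyme CYP2C9 beyond about 50% at 5 µM, limit read from the data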
# Active calls of the source: *; . = no result given.
SMILES,Measles CPE,CYP2C19 inhib,CYP2C9 activ,CYP2C19 activ,CYP2C9 inhib
COc1ccc(C(=O)O/N=C(\N)c2ccncc2)cc1OC,8.7,.,.,.,.
CCOC(=O)c1ccc(NC(=O)CSc2nnc(CNc3ccc(OC)cc3)n2C)cc1,-1.4,27.1,0.7,0.7,27.3
Cc1ccc(S(=O)(=O)Nc2ccnc3ccccc23)cc1,0.9,20.5,1.8,0.8,-80.5
COc1ccccc1NC(=O)CSc1ncn(-c2ccccc2)n1,20.2,75.9*,0.8,0.2,19.1
Cc1scc(C(=O)Nn2cnnc2)c1-c1ccccc1,41.4*,-8.6,0.9,1.1,7.9
Cc1ccc(C(=O)CCNc2ccc(Cl)cc2)o1,4.0,91.6*,0.6,0.1,36.9
CCCN1Cc2cccc(C(N)=O)c2C1=O,3.8,-0.8,1,1,4.9
COc1ccc(CCCc2nnc(SCC(=O)Nc3cc(C)ccc3C)o2)cc1,9.5,46.5,0.4,0.5,63.2*
N#CC1=C(N)SC(N)=C(C#N)C1c1ccoc1,6.0,10.0,0.7,0.9,34.7
COc1cccc(C2C3=C(CC(C)(C)CC3=O)Nc3cc4c(cc32)OCO4)c1 (stereo not drawn),11.6,71.8*,0.1,0.3,92.7*
C=CCOC(=O)C1=C(C)NC(SCC(=O)N(CC)CC)=C(C#N)C1c1ccccc1 (stereo not drawn),6.1,97.3*,0.1,0,89.7*
CC(Sc1nc(N(C)C)nc(N2CCOCC2)n1)C(=O)Nc1ccccc1 (stereo not drawn),3.0,93.2*,0.1,0.1,92.4*
Cc1nc2c3ccccc3nc(NNC(=O)CCC(=O)NCCC(C)C)n2n1,19.7,.,.,.,.
c1cc(-c2nnc3sc(C4CCCCC4)nn23)ccn1,4.6,88.0*,0.8,0.1,20.6
CC(C)C(C(=O)Nc1ccc2c(c1)OCCO2)N1C(=O)c2ccccc2C1=O (stereo not drawn),24.1,22.5,0.5,0.8,49.3
CC(=NCCCn1ccnc1)c1c(-c2ccccc2)[nH]n(-c2nc3ccccc3s2)c1=O,0.8,99.1*,0,0,98.0*
O=C(/C=C/c1ccccc1Cl)NCc1ccccc1,16.2,7.6,2.1*,0.9,-110.0
O=C(CCc1nc2ccccc2c(=O)[nH]1)OCC(=O)c1ccc(C2CCCCC2)cc1,16.3,.,.,.,.
O=C(C1CC(c2ccc(F)cc2)=NO1)N1CCN(Cc2ccccc2)CC1 (stereo not drawn),1.1,22.2,0.8,0.8,16.8
C/C(=N\NC(=O)c1ccccc1)c1ccccc1Br,21.7,.,.,.,.
Cc1cccnc1NC(=O)CCCN1C(=O)c2ccccc2C1=O,12.7,7.3,2.1*,0.9,-110.0
Brc1ccc(OCc2nnc(SCC3CCCCC3)o2)cc1,5.6,.,.,.,.
CCc1ccc2c(c1)cc(CN(C(=S)Nc1ccc(Cl)cc1)C1CC1)c1nnnn12,1.9,7.8,0.2,0.9,78.5*
CCOC(=O)c1cc(CC)sc1NC(=O)c1cccc(N2C(=O)CCC2=O)c1,18.4,.,.,.,.
O=c1cc(O)nc(SCc2ccc(Cl)cc2)[nH]1,18.5,5.5,0.8,0.9,19.4
SMILES,Measles CPE,CYP2C19 inhib,CYP2C9 activ,CYP2C19 activ,CYP2C9 inhib
COc1cc(Cl)c(S(=O)(=O)NCc2cccnc2)cc1Cl,8.2,85.1*,0.9,0.1,10.6
O=C(CSc1nnnn1C1CCCCC1)NCc1ccccc1,26.3,62.4*,0.4,0.4,62.0*
O=C1CN(C(=O)c2ccco2)C(c2ccccc2)c2cc(Cl)ccc2N1 (stereo not drawn),8.4,58.8*,0.3,0.4,71.4*
CCCS(=O)(=O)N1CCN(C(=O)c2ccc(-c3ccccc3)cc2)CC1,14.4,20.7,0.8,0.8,19.3
Cc1ccc2cc(CN(Cc3ccco3)C(=S)NCC3CCCO3)c(=O)[nH]c2c1C (stereo not drawn),11.5,.,.,.,.
CCc1cccc(CC)c1NC(=O)C1CN(S(=O)(=O)c2ccccc2)CCN1S(=O)(=O)c1ccccc1 (stereo not drawn),8.8,.,.,.,.
CS(=O)(=O)N(CC(=O)N1CCc2ccccc2C1)c1ccc2c(c1)OCO2,15.2,88.2*,0.8,0.1,24.4
Cc1cc(-c2n[nH]c(=S)n2/N=C/c2cccs2)n[nH]1,16.5,.,.,.,.
O=S(=O)(Nc1cccnc1)c1cccc(C(F)(F)F)c1,19.8,24.0,1.2,0.8,-21.0
CN(C)c1nc(N2CCN(c3ccc(F)cc3)CC2)c(C#N)c(=O)o1,4.0,81.7*,2.2*,0.2,-118.8
CCCOc1cccc(CN2CCCCC2c2cccnc2)c1 (stereo not drawn),10.6,91.6*,0.2,0.1,83.2*
COc1ccccc1NC(=O)N(Cc1ccco1)Cc1cc2ccc(C)c(C)c2[nH]c1=O,4.2,22.4,0.4,0.8,63.9*
O=C(CCN1CCN(c2ccc(F)cc2)CC1)Nc1ccccc1F,10.6,66.3*,0.4,0.3,60.3*
Cc1ccc(Cl)cc1N1CCN(C(=O)C2CCN(c3nnc(-n4cccc4)s3)CC2)CC1,13.3,38.2,0.1,0.6,85.1*
Cc1ccc(C)c(NC(=O)CSc2ncnc3nc[nH]c23)c1,5.9,4.6,1,1,-3.2
COc1ccc(CCNC(=O)CSc2ncnc3c2oc2ccccc23)cc1OC,3.4,51.2*,0.2,0.5,82.1*
S=C(NCc1ccccn1)Nc1cccc(Cl)c1,9.9,57.3*,1.1,0.4,-12.3
O=c1nc(N2CCOCC2)ccn1-c1nc(-c2ccccc2)oc1-c1ccccc1,9.1,-5.0,0.5,1.1,54.7*
Cc1nn(C(=O)N2CCCCC2)c(C)c1CN1C(=O)c2ccccc2C1=O,4.9,68.7*,0.4,0.3,61.2*
Cc1cccc(NS(=O)(=O)c2cnc[nH]2)c1,7.3,.,.,.,.
COc1ccc(/C=N/N=C2/NC(=O)CC(C(=O)O)S2)cc1 (stereo not drawn),4.8,.,.,.,.
O=C(NNc1nc2ccccc2nc1C(F)(F)F)c1ccccc1,6.0,25.4,0.8,0.7,15.7
CCOC(=O)CC1C(=O)NCCN1Cc1cccc(C(F)(F)F)c1 (stereo not drawn),2.2,55.2*,1.2,0.4,-20.1
O=C(Cn1c(C2CC2)nc2ccccc2c1=O)Nc1ccc(Br)cc1,1.7,55.6*,0.5,0.4,50.8*
COC(=O)c1ccc(C2C(C(=O)OCC(C)C)=C(C)N=C3SCCC(=O)N32)cc1 (stereo not drawn),4.8,75.5*,0.4,0.2,62.1*
SMILES,Measles CPE,CYP2C19 inhib,CYP2C9 activ,CYP2C19 activ,CYP2C9 inhib
COc1cccc(NC(=O)Cc2ccccc2)c1,24.0,94.0*,0.7,0.1,31.1
Cc1ccc(CNC(=O)CCNS(=O)(=O)c2ccc(C)cc2)cc1,3.9,9.0,1.7,0.9,-71.4
Cc1ccc2cccc(SCC(=O)NCC#N)c2n1,13.8,.,.,.,.
O=C(OCn1nnc2ccccc2c1=O)c1cccnc1,26.0,16.9,0.9,0.8,5.2
Cc1ccccc1NC(=O)c1ccc(-n2cncn2)nc1,10.5,98.8*,0.2,0,84.9*
O=C(Cn1cc(C(F)(F)F)ccc1=O)N1CCN(S(=O)(=O)c2ccccc2)CC1,1.7,-10.3,1.2,1.1,-23.2
